Measured values reported in the supplement of paper PMC6992640.
± gives the standard deviation of the averaged measurements.

How the values were obtained:
Assay in all cases: cell viability (% of vehicle); higher = less cytotoxic
Conditions in all cases: 10 µM; 72 h
HCI01 = tested on: HCI01 (cells of a triple-negative basal-like breast cancer xenograft)
HCI03 = tested on: HCI03 (cells of an ER-positive luminal breast cancer xenograft)
HCI09 = tested on: HCI09 (cells of a triple-negative luminal androgen receptor type breast cancer xenograft)
HCI11 = tested on: HCI11 (cells of an ER-positive luminal breast cancer xenograft)
HCI13 = tested on: HCI13 (cells of an ER-positive luminal breast cancer xenograft)
HCI16 = tested on: HCI16 (cells of a triple-negative basal-like breast cancer xenograft)
UCD52 = tested on: UCD52 (cells of a triple-negative basal-like breast cancer xenograft)
WHIM2 = tested on: WHIM2 (cells of a triple-negative basal-like breast cancer xenograft)
WHIM30 = tested on: WHIM30 (cells of a triple-negative basal-like breast cancer xenograft)
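Note: PDX cells carrying CMV promoter-driven luciferase, viability read as total photon flux per second by IVIS imaging following D-luciferin, vehicle control 0.1% DMSO.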

SMILES | cell viability (HCI01) | cell viability (HCI03) | cell viability (HCI09) | cell viability (HCI11) | cell viability (HCI13) | cell viability (HCI16) | cell viability (UCD52) | cell viability (WHIM2) | cell viability (WHIM30)
COc1cc2c(cc1OC)CC(=O)N(CCCN(C)CC1Cc3cc(OC)c(OC)cc31)CC2.Cl (centres undefined) [Ivabradine HCl] | 105 ± 7.9 | 121 | 100 ± 19 | 114 | 99.3 ± 3.9 | 97.9 | 85.7 ± 11 | 93.2 ± 17 | 123 ± 5.3
NC(=O)N1CCC(CC(=O)N2CCC(C3c4ncc(Br)cc4CCc4cc(Cl)cc(Br)c43)CC2)CC1 (centres undefined) [Lonafarnib] | 72.5 ± 68 | 121 | 12.8 ± 2.5 | 163 | 43.2 ± 17 | 170 | – | 126 ± 12 | 115 ± 7.2
CN(Cc1cc(Br)cc(Br)c1N)C1CCCCC1.Cl [Bromhexine HCl] | 95.8 ± 14 | 86.3 | 93 ± 6 | 96.3 | 64.9 ± 2.5 | 106 | 73.8 ± 6.8 | 44.5 ± 15 | 108 ± 3.3
Cc1cc(C2CCCCC2)n(O)c(=O)c1.NCCO [Ciclopirox ethanolamine] | 113 ± 52 | 60.3 | 31.7 ± 9.4 | 69.4 | 59.3 ± 3.2 | 123 | 63.4 ± 8.2 | – | 86.4 ± 7
S=P(N1CC1)(N1CC1)N1CC1 | 109 ± 26 | 143 | 104 ± 1.4 | 103 | 111.3 ± 0.35 | 120 | 96.8 ± 5.2 | 83.8 ± 23 | 119 ± 11
Cc1cn(C2CC(N=[N+]=[N-])C(CO)O2)c(=O)[nH]c1=O (centres undefined) [Zidovudine] | 104 ± 3.4 | 160 | 116 ± 1.2 | 101 | 124 ± 7.2 | 143 | 123 ± 16 | 98.22 ± 0.63 | 144 ± 7.7
CC1COc2c(N3CCN(C)CC3)c(F)cc3c(=O)c(C(=O)O)cn1c23 (centres undefined) [Ofloxacin] | 123 ± 23 | 173 | 135 ± 18 | 86.6 | 186 ± 11 | 133 | 138.6 ± 1 | – | 159 ± 11
CC(C)Cn1cnc2c(N)nc3ccccc3c21 [Imiquimod] | 92.9 ± 12 | 109 | 72.71 ± 0.55 | 42.7 | 91 ± 20 | – | 76.7 ± 1.4 | 115 ± 14 | 116 ± 8
CCN(CC)C(=O)C(C#N)=Cc1cc(O)c(O)c([N+](=O)[O-])c1 [Entacapone] | 121 ± 8.8 | 159 | 105 ± 2.4 | 80.8 | 98.77 ± 0.41 | 105 | 98.7 ± 14 | 192 ± 14 | 104 ± 7
CCCCOc1cc(C(=O)NCCN(CC)CC)c2ccccc2n1 [Dibucaine] | 94.3 ± 30 | 158 | 95.5 ± 9.9 | 93.9 | 135 ± 2 | 135 | 81.16 ± 0.71 | 95.1 ± 14 | 89.012 ± 0.00099
CN(C)CCOC(C)(c1ccccc1)c1ccccn1.O=C(O)CCC(=O)O (centres undefined) [Doxylamine Succinate] | 122 ± 18 | 124 | 101 ± 14 | 101 | 90.5 ± 6.7 | 108 | 94.28 ± 0.33 | 97.4 ± 22 | 103.9 ± 0.48
CNCc1ccc(-c2[nH]c3cc(F)cc4c3c2CCNC4=O)cc1.O=P(O)(O)O | 161.1 ± 0.84 | 104 | 76 ± 12 | 85.9 | 145 ± 9.1 | – | 126 ± 39 | 173 ± 26 | –
CC(C)(O)c1ccccc1CCC(SCC1(CC(=O)[O-])CC1)c1cccc(C=Cc2ccc3ccc(Cl)cc3n2)c1.[Na+] (centres undefined) [Montelukast Sodium] | 41.5 ± 20 | 169 | 83.3 ± 85 | 103 | 45.5 ± 6.3 | 165 | – | 50.8 ± 12 | 156.57 ± 0.11
CCCCN1CCCCC1C(=O)Nc1c(C)cccc1C.Cl (centres undefined) [Bupivacaine HCl] | 145 ± 30 | 128 | 104 ± 14 | 120 | 106 ± 2.1 | 169 | 89 ± 16 | 111 ± 7.6 | 117 ± 12
CC(C)(C)NCC(O)COc1cccc2c1CCC(O)=N2.Cl (centres undefined) [Carteolol HCl] | 96.4 ± 13 | 144 | 97.3 ± 14 | 110 | 123 ± 1.9 | 115 | 114 ± 3.5 | 87.3 ± 17 | 116.5 ± 0.86
CCCCNC(=O)NS(=O)(=O)c1ccc(C)cc1 [Tolbutamide] | 80.9 ± 42 | 118 | 91.4 ± 5.3 | 83.6 | 88.9 ± 3.6 | 101 | 96.6 ± 5.1 | 105 ± 25 | 101 ± 8.5
Nc1nc(Cl)nc2c1ncn2C1OC(CO)C(O)C1F (centres undefined) [Clofarabine] | 162.3 ± 0.47 | 175 | 141 ± 70 | 126 | 180 ± 11 | 92.9 | 143 ± 24 | – | 128.5 ± 0.14
CCC1=CC2CN(C1)Cc1c([nH]c3ccccc13)C(C(=O)OC)(c1cc3c(cc1OC)N(C)C1C(O)(C(=O)OC)C(OC(C)=O)C4(CC)C=CCN5CCC31C54)C2.O=C(O)C(O)C(O)C(=O)O.O=C(O)C(O)C(O)C(=O)O (centres undefined) [Vinorelbine ditartrate] | 106 ± 17 | 112 | 65.2 ± 5.9 | 109 | 39 ± 7.7 | 122 | 55.7 ± 4 | 57.2 ± 2.2 | 95.5 ± 16
Cc1cnc(C(=O)NCCc2ccc(S(=O)(=O)NC(=O)NC3CCCCC3)cc2)cn1 [Glipizide] | 104 ± 16 | 128 | 106 ± 16 | 108 | 93.1 ± 1.8 | 99.1 | 83.6 ± 5.6 | 87.2 ± 11 | 138 ± 12
CCCc1nc2c(C)cc(-c3nc4ccccc4n3C)cc2n1Cc1ccc(-c2ccccc2C(=O)O)cc1 [Telmisattan] | 107 ± 23 | 111 | 113 ± 59 | 101 | – | 116 | 122.3 ± 0.62 | 85 ± 18 | 146 ± 1.6
CCC(=O)OCC(=O)C1(OC(=O)CC)C(C)CC2C3CCC4=CC(=O)C=CC4(C)C3(Cl)C(O)CC21C (centres undefined) [Beclomethasone dipropionate] | 131 ± 100 | 182 | 144 ± 8.8 | 123 | – | 175 | 133 ± 3.9 | 128 ± 3.2 | 123 ± 10
